Assay outcomes (PubChem BioAssay)
PKA-R2B activ: activates the human PKA-R2B holoenzyme complex | P22694+P31323 | PKA-R2B holoenzyme dissociation, Cy5-IP20 fluorescence polarization; R2B truncated from residue 108, S112A mutant; 0% DMSO only, 100% 113 µM cGMP | activation, % at 11.4 µM | 340,000 tested, 0.079% active;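 active = activation above a cutoff set at the mean over all compounds plus 3 SD, cut at about 18% in these data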;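 note: higher means more holoenzyme dissociation and a rise in polarization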
Target sequence (P31323 whole entry, looked up, other chains not shown, the tested form may be a part): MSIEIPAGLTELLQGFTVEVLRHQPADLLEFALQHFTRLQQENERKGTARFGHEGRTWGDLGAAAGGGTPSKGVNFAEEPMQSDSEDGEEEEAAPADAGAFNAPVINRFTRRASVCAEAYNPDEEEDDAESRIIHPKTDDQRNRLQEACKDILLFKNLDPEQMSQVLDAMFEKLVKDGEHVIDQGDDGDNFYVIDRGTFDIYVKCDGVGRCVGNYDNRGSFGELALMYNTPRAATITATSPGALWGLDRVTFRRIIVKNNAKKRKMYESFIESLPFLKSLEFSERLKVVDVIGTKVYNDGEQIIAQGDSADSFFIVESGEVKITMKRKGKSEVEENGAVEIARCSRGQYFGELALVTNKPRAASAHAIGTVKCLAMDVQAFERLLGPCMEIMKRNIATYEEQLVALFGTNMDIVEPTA
HDAC3 inh: human HDAC3 inhibition. O15379. recombinant HDAC3, fluorogenic peptide/trypsin coupled, fluorescence. inhibition, % at 8.3 µM. 320,000 tested, 0.15% active; in the data active = inhibition above about 26%, passing the limit was not always enough; inconclusive = no clear call, values can overlap the other calls
Rtt109 Vps75: inhibitors of Candida albicans Rtt109/Vps75 histone acetyltransferase. Q5AAJ8. purified Rtt109/Vps75, ThioGlo CoA-SH fluorescence, 4 h. inhibition, % at 34.9 µM. 330,000 tested, 0.16% active;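 active = inhibition of at least 50% in every replicate; inconclusive = best replicate reaches 50% inhibition but some replicates fall short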
PKA-R1A act: PKA-R1A complex activation | activation, % at 11.4 µM | AID 504707 | 340,000 tested, 0.083% active | PKA-R1A dissociation, Cy5-IP20 fluorescence polarization; scaled: DMSO 0%, 113 µM cGMP 100%;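 active = percent activation above the mean of all tested compounds plus 3 SD, cut at about 19% in these data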;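 note: higher means more PKAc released from R1A so a rise in polarization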
Numbers without * were called inactive; ? = inconclusive; . = no result given; + = active, no number. In the library only some 0.43% were active in any assay of this set; here they are far more common.

SMILES	PKA-R2B activ	HDAC3 inh	Rtt109 Vps75	PKA-R1A act
COc1cc(NC(=O)C(Cc2ccccc2)n2cccc2)cc(OC)c1 (stereo not drawn)	-12	-6	52*	0
CCCOc1ccc(C(=O)N/N=C/c2c[nH]c3ccc(Br)cc23)cc1	-14	8	4	-8
COc1ccc(NC(=O)c2nc3ccccc3s2)cc1	-18	-5	54*	-3
Cc1cc2c(sc3c(C)ccc(C)c32)c(C)n1	-2	-2	3	-3
CCOC(=O)c1c(C)[nH]c(C)c1C(=O)CSc1nc2ccccc2c(=O)n1-c1ccc(C)cc1	-4	31*	6	-8
CNC(=S)NNc1nc(N2CCOCC2)nc(N2CCOCC2)n1	-6	-7	-7	-6
CC1Sc2ccccc2N(CC(=O)N(C(C)C)C(C)C)C1=O (stereo not drawn)	-13	-6	51*	-7
COc1ccc(C2CC(=O)C(C=NCCO)=C(O)C2)cc1OC (stereo not drawn)	-5	-3	8	-1
O=S(=O)(c1ccc(NC(=S)Nc2ccccc2)cc1)N1CCOCC1	-15	-1	-2	-5
O=S(=O)(c1ccc(N2CCOCC2)c(Cl)c1)N1CCOCC1	6	-1	2	0
C#CCOCCOCCOCCNc1nc(N2CCN(C(=O)CCCCCCCCCCNC(=O)[C@H]([C@@H](C)CC)n3cc(CCCCCN)nn3)CC2)nc(N2CCN(C(=O)CCCCCCCCCCNC(=O)[C@@H]([C@H](C)O)n3cc(C)nn3)CC2)n1	-15	4	26	5
COc1ccc(NCc2nnc(SCC(=O)c3ccc(OC)cc3)o2)cc1	-1	41*	-4	1
Nc1c(C(O)(C(F)(F)F)C(F)(F)F)cc(C(O)(C(F)(F)F)C(F)(F)F)c2ccccc12	-15	33*	1	-14
COc1ccc(C[C@H]2CN3C(=NC[C@@H]3Cc3ccc(O)cc3)N2C[C@H](C)NC(=O)c2ccc(C)c(Br)c2)cc1	-9	2	25	-6
O=C(/C=C/c1cn(CC(O)CN2CCCCC2)c2ccccc12)c1ccccc1 (stereo not drawn)	-5	.	53*	-8
COc1cccc(C(=O)c2c(-c3ccccc3)ncc3cc(OC)c(OC)cc23)c1	-3	.	-16	-7
N=C(N)c1ccc(/C=C/c2ccc(C(=N)N)cc2O)cc1	-1	50*	3	12
O=C(Cc1ccc2cccnc2c1)c1ccc(O)cc1O	0	.	60*	10
CN(CCC#N)C(=O)COC(=O)c1ccc(Cl)c(S(=O)(=O)N(C)c2ccccc2)c1	4	-1	-4	-1
C#CCOCCOCCOCCNc1nc(N2CCN(C(=O)CCCCCCCCCCNC(=O)[C@H](CCCCN)n3cc(CCO)nn3)CC2)nc(N2CCN(C(=O)CCCCCCCCCCNC(=O)[C@H](CCCN=C(N)N)n3cc(C[C@@H](C)CC)nn3)CC2)n1	-4	29*	2	6
CC(CC(=O)N1CCc2ccccc21)S(=O)(=O)c1ccc2c(c1)NC(=O)CO2 (stereo not drawn)	2	-7	-11	-23
CC(=O)N(c1ccc2oc(=O)sc2c1)S(=O)(=O)c1ccccc1	-2	5	67*	-8
Cc1cc(C)nc(NC(=O)/C=C/c2ccccc2Cl)n1	-3	-1	1	-5
COc1ccc(C(=O)NC2CCCc3ccccc32)cc1[N+](=O)[O-] (stereo not drawn)	-1	-3	-28	-5
N#CC1=C2SCN(Cc3ccco3)CN2C(=O)CC1c1ccc(Cl)cc1 (stereo not drawn)	2	12	-7	6
SMILES	PKA-R2B activ	HDAC3 inh	Rtt109 Vps75	PKA-R1A act
C=CC[C@H](CC(=O)N(CCO)Cc1ccccc1)C(=O)N[C@H](COC(=O)[C@@H](CC=C)Cc1ccc(F)cc1)Cc1ccccc1	-10	33*	4	-7
CCCCCCCCCCC[N+](C)(C)CC/C=C1/c2ccccc2Sc2ccc(Cl)cc21	5	32*	-5	-1
COc1cc(C)c(C(=O)Oc2cc(C)c(C(=O)O)c(O)c2C)c(O)c1C	6	3	18	-4
O=C1c2ccccc2C(=O)N1OS(=O)(=O)c1ccccc1	.	44*	.	.
CCCCCN=C(N)N/N=C/c1c[nH]c2ccc(OC)cc12	0	-4	78*	6
O=C(CN1CCCc2ccccc21)NCc1ccc2c(c1)OCO2	-9	4	64*	-6
Cc1cc(C)nc(NS(=O)(=O)c2ccc(NC(=O)c3ccccc3[N+](=O)[O-])cc2)n1	-5	6	-2	-6
C[C@H](CO)N1C[C@H](C)[C@@H](CN(C)S(=O)(=O)c2ccc(F)cc2)Oc2c(NC(=O)Nc3ccc(C(F)(F)F)cc3)cccc2C1=O	-10	19	-11	-14
CCCc1nn(C(=O)c2ccccc2)c2c1C(=O)CC(C)(C)C2	-2	72*	25	7
O=C(/C=C/c1ccccc1[N+](=O)[O-])Nc1cc(S(=O)(=O)N2CCOCC2)ccc1N1CCOCC1	-3	.	-8	-6
N#Cc1ccc(N=c2ssnc2Cl)cc1	-4	38*	-5	0
CCOc1ccccc1C(=O)N/N=C/c1coc2ccc(Cl)cc2c1=O	-8	32*	1	3
Cc1nc(SCC(=O)NNC(=O)c2cccs2)[nH]c(=O)c1C	-3	-15	-12	-3
Cc1ccc(S(=O)(=O)c2nc(-c3ccccc3)oc2N2CCC(C(N)=O)CC2)cc1	-8	-2	56*	-6
COC(=O)CN1C(=S)N(c2ccc(Cl)cc2)C(=O)C1CC(=O)Nc1ccccc1 (stereo not drawn)	-4	7	9	6
CCOC(=O)c1c(CSC(=N)N)n(C)c2cc(Br)c(OC(C)=O)cc12	-6	8	85*	8
Cn1c(=O)c2c([nH]c(=S)n2CCCc2ccccc2)n(C)c1=O	-8	41*	-4	-9
O=c1[nH]c2ccccc2c(O)c1O	-6	3	176*	-2
COc1ccc(S(=O)(=O)n2nc(OC(=O)c3ccco3)cc2N)cc1	1	71*	5	7
O=C(Nc1ccc2c(c1)C(=O)c1ccccc1-2)c1ccccc1	-3	.	-16	1
Cc1ccc(S(=O)(=O)Nc2ccc(NC(=O)Nc3cccc(C(F)(F)F)c3)cc2)cc1	5	31*	0	4
COc1cccc(Cl)c1NC(=O)N1CCc2c([nH]c3ccccc23)C1C(F)(F)F (stereo not drawn)	13	1	2	-1
O=C(NC1CCCCCC1)c1ccc(-n2cnnc2)cc1	-5	12	-9	4
Cc1ccc(NC(=O)OCc2ccccc2S(C)=O)cc1 (stereo not drawn)	5	-8	-3	9
Cc1nn(C)cc1[C@@H]1C[C@H]2CN(Cc3cccc(Cl)c3)C(=O)[C@]23CCCN13	-9	-2	53*	-3
CC(=O)c1ccc(NC(=O)/C(=C\c2cccs2)NC(=O)c2ccco2)cc1	9	-1	19	-2
COc1ccc2ccccc2c1C1CC(=O)N2CN(Cc3ccco3)CSC2=C1C#N (stereo not drawn)	7	44*	4	-9
CCCN(CC(=O)Nc1ccccc1OC)C(=O)c1ccc(=O)[nH]c1	9	2	5	4
COc1cc2c(cc1OC)C(c1ccc(Br)cc1)NCC2 (stereo not drawn)	.	-2	.	.
